This excerpt belongs to a sample that is enriched for hits.
FECH block – inhibitors of human ferrochelatase; AID 1671448; purified FECH, Ni-mesoporphyrin absorbance 550 nm; hit rate 3.3% among 20,000; calls only at 10 µM (by protocol); P22830;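 active = enzyme reaction rate more than 3 SD below the solvent-only control wells on the same plate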;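 note: lower slope than DMSO wells means FECH inhibition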
Target sequence (P22830 whole entry, looked up): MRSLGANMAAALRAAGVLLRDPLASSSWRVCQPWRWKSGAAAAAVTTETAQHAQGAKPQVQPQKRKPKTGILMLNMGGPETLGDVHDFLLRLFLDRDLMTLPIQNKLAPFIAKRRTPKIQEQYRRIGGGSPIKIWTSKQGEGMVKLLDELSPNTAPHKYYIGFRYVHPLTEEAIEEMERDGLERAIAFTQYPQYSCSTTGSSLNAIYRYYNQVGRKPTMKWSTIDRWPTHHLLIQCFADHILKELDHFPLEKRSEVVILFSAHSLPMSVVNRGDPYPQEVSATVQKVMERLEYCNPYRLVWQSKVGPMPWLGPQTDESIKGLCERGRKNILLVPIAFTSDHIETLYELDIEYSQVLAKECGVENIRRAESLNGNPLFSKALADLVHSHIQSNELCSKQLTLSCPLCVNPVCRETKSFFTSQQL
Calls only; . = inactive; + = active, no number.

SMILES	FECH block
CC(C)(C)CNC(=O)c1nc[nH]c1C(=O)NCc1ccccc1	.
Cc1ccc(C2=CC(c3ccccc3Cl)n3nc(NS(C)(=O)=O)nc3N2)cc1 (centres undefined)	.
O=S(=O)(NCCn1c(C(F)(F)F)nc2cccnc21)c1ccc(Cl)cc1	.
Cc1ccc(CNC(=O)c2nc[nH]c2C(=O)NCc2ccccn2)o1	+
O=C(CN1CCN(Cc2ccccc2F)S1(=O)=O)Nc1ccc(F)c(Cl)c1	.
COc1ccc(CNC(=O)C2CCCN2C(=O)c2ccc(-c3noc(C)n3)cc2)cc1 (centres undefined)	.
CN1CCC2(CC1)CN(C(=O)c1cnnn1-c1ccccc1)CCN2C	.
CCCC(=O)Nc1nc2n(n1)C(c1c(F)cccc1Cl)C=C(c1ccc(Cl)cc1)N2 (centres undefined)	.
NS(=O)(=O)c1ccc(CN2Cc3ncccc3C2=O)cc1	.
Cc1nc(N(C)C)nc(N2CCN(Cc3cnn(C)c3C3CC3)CC2)c1C	.
CCc1ccc(NC(=O)CN2CCCN(Cc3ccc(Cl)cc3)S2(=O)=O)cc1	.
Cc1ccc(OCCN(C)C(=O)c2ccc(Cn3nnnc3C)cc2)c(C)c1	.
COCCn1c(CCCC(=O)NCc2ccc(OC(C)C)cc2)nc2cccnc21	.
CCCCNc1nc(Nc2cccc(C)c2)c2cnn(-c3ccccc3)c2n1	.
COc1ccc(S(=O)(=O)NCc2nc3cccnc3n2C2CC2)cc1	+
C=CC[C@@H]1CC=C[C@@H](C)N1C(=O)c1ccc(Cn2ccnc2)o1	.
CCN1C(SCC(=O)N2CCN(c3ccccc3F)CC2)=NS(=O)(=O)c2ccccc21	.
Cc1oc(-c2cccc(Oc3ccccc3)c2)nc1CN1CCNC(=O)C1C (centres undefined)	.
CCCC1C=CCN1c1ncnc2sc3c(c12)CCNC3 (centres undefined)	+
COC(=O)C(NC(=O)N1CCN(Cc2nc3cccnc3n2-c2cccc(C)c2)CC1)c1ccccc1 (centres undefined)	.
Cc1cc(C)cc(C(=O)Nc2cc(C)nn2-c2ncnc3c2cnn3-c2ccc(Cl)cc2)c1	.
CCCCC(=O)Nc1ccc(Nc2nc(C)cc(Nc3ccccc3)n2)cc1	.
CCC/C=C/CN1CCN(c2ncccc2C(=O)N2CCCCC2)CC1	.
CC1CCCCN1c1ccc(C(N)=O)cc1NC(=O)CCc1ccccc1O (centres undefined)	.
CC(C)(C)CNC(=O)c1nc[nH]c1C(=O)NCC(C)(C)C	.
SMILES	FECH block
Cc1nnnn1-c1ccc(Cc2n[nH]c(Cc3ccccc3)n2)cc1	+
Cc1cccc(NC(=O)CN2CCCN(Cc3ccc(Cl)cc3)S2(=O)=O)c1	.
O=c1cc(CNc2ccccc2)nc2nc(NCc3ccccc3)[nH]n12	.
CCCNC(=O)c1[nH]cnc1C(=O)NC1CCCCC1	.
Cc1c(Cl)cccc1NCc1nc2nc3c(c(=O)n2[nH]1)CCC3	+
O=C(O)CN1C(=O)C2CCCN2c2ccc(C(=O)N3CCCC3)cc21 (centres undefined)	.
O=C(NC1CCCCC1)c1nc[nH]c1C(=O)NC1CCc2ccccc21 (centres undefined)	+
Cc1ccc(C2=CC(c3ccc(F)cc3)n3nc(NS(C)(=O)=O)nc3N2)cc1 (centres undefined)	.
CC(C)CCNC(=O)c1nc[nH]c1C(=O)NCc1ccccc1	.
O=S(=O)(NCc1nc2cccnc2n1C1CC1)c1ccc(Cl)cc1	.
O=S(=O)(NCc1nc2cccnc2n1Cc1ccc(F)cc1)c1ccc(Cl)cc1	.
Cc1ccccc1NC(=O)CN1CCCN(Cc2ccccc2)S1(=O)=O	.
O=C(CCNC(=O)c1ccccc1F)NCc1cn2c(n1)SCC2	.
CC[C@@]12C[C@H]3C[C@@](O)(C1)C[C@](C(=O)NCc1ccc(O)c(OC)c1)(C3)C2	.
O=C(NC1CCCCC1)c1nc[nH]c1C(=O)NCc1ccccc1	+
COc1ccc(CNC(=O)C2CCCN2c2nnc(N3CCCC3=O)s2)cc1OC (centres undefined)	+
COc1ccc(OC)c(NS(=O)(=O)c2cc(-c3ccc(=O)[nH]n3)ccc2Cl)c1	.
CCOc1ccc(NC(=O)CN2CCCN(Cc3ccc(OC)cc3)S2(=O)=O)cc1	.
Cc1ccc(C2=CC(c3c(F)cccc3Cl)n3nc(NS(C)(=O)=O)nc3N2)cc1 (centres undefined)	+
CCCc1nc2nc[nH]n2c(=O)c1NC(=O)Nc1ccc(Br)cc1	.
O=C(CN1c2ccc(F)cc2-c2ccccc2S1(=O)=O)NCCCN1CCOCC1	.
Cc1ccc(CNC(=O)c2[nH]cnc2C(=O)NC(C)C)o1	.
COc1ccc(Oc2ccc(C(=O)NCCc3cnc[nH]3)cc2)cc1	+
COc1ccc(Nc2cc(C)nc(Nc3ccc(NC(=O)c4ccccc4OC)cc3)n2)cc1	+
CSc1cccc(NC(=O)CN2CCN(Cc3ccccc3)S2(=O)=O)c1	.
SMILES	FECH block
CC(C)NC(=O)c1nc[nH]c1C(=O)NC1CCCc2ccccc21 (centres undefined)	.
O=C(NC1CCCCC1)c1nc[nH]c1C(=O)NCC1CC1	.
CC(C)(C)c1nnc(NC(=O)NCc2cccc(OC(F)F)c2)s1	.
CCCC(=O)Oc1ccc(Nc2cc(C)nc3nc(-c4cccnc4)nn23)cc1	.
NC(=O)[C@H](Cc1ccccc1)N1Cc2ncccc2C1=O	+
Cc1noc(C2CCCN2Cc2cnc(-c3ccccc3C)s2)n1 (centres undefined)	.
CCc1csc(CNC2CCSC2)n1 (centres undefined)	.
COc1ccc2cc(C3CN(c4ccc(C(=O)N(C)C)cn4)CCO3)ccc2c1 (centres undefined)	.
COc1ccc(Nc2nc(N3CCN(CCO)CC3)nc3c2cnn3-c2ccccc2)cc1	.
CNC(=O)[C@@H]1C[C@H](N)CN1C(=O)Cc1sc(C)nc1C	.
CCCc1cc(Sc2ccc(NC(=O)c3cccc(C)c3)cc2)n2ncnc2n1	.
CS(=O)(=O)Nc1nc2n(n1)C(c1ccccc1Cl)C=C(c1ccc(Br)cc1)N2 (centres undefined)	.
O=S(=O)(c1ccc(Br)cc1)N1CCN(c2cc(-c3cccc(F)c3)ncn2)CC1	.
COc1ccc(Nc2ncnc3sc(C)c(S(=O)(=O)N4CCCCC4)c23)c(OC)c1	.
CN(CCCNC(=O)Cn1c(=O)c2cnc(-c3ccccc3)nc2n(C)c1=O)Cc1ccccc1	.
CCCc1c(C)nc2ncnn2c1Sc1ccc(NC(=O)Nc2cccc(Cl)c2)cc1	.
O=C(Nc1nc2n(n1)C(c1ccc(F)cc1)C=C(c1ccccc1)N2)c1ccccc1 (centres undefined)	+
CCOC(=O)c1ccc(NC(=O)CN2CCCN(Cc3ccc(C)cc3)S2(=O)=O)cc1	.
Cc1ccc(C(=O)Nc2nc3n(n2)C(c2c(F)cccc2Cl)C=C(c2ccc(Cl)cc2)N3)cc1 (centres undefined)	.
CCn1c(C2CCN(C(=O)C(C)Nc3c(C)cccc3C)CC2)n[nH]c1=O (centres undefined)	.
Cc1ccc(C2=CC(c3ccc(Cl)cc3)n3nc(NC(=O)C(C)C)nc3N2)cc1 (centres undefined)	.
CCCc1cc(=O)n2[nH]c(CNc3ccccc3)nc2n1	+
CCCCCN(C)C(=O)c1[nH]cnc1C(=O)NCc1ccccc1	.
O=C(CN1CCN(Cc2ccc(F)cc2Cl)S1(=O)=O)NCc1ccccc1Cl	+
CN(CCc1ccccc1)C1(C(=O)NC2CCNCC2)Cc2ccccc2C1	.
CC(=O)Nc1c2n(c3ccccc13)CC(C)(C(=O)NCCC(C)C)N(Cc1ccccc1C)C2=O (centres undefined)	.
CCN(Cc1c(C)nn(CC)c1C)Cc1cccc2nsnc12	.

Bioassay records as filed in PubChem.
